According to PubChem BioAssay (EPA / NIEHS):
Several values for one entry are separate records, joined by “and”; a condition that tells them apart may be missing. Equal entries are not always repeated. Inconclusive results are not listed. Where a structure was tested more than once in an assay, its records may differ in their call. Activity calls are given as the source filed them. How the source made its calls, unless noted: active means hit-call score of the fitted dose curve at least 0.9, where 1 is the maximum; inconclusive means response in the unintended direction; inactive means score below 0.9.

What was measured:
[1] = molecular target: Estrogen receptor beta (Homo sapiens) (UniProt Q92731); experiment: OT_ER_ERbERb_1440: Odyssey Thera (OT) 24-hour HEK293T Protein-Complementation Assay for Estrogen Receptor-beta/-beta Homodimer (AID 2283380);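 further: fluorescence gain from ER beta LBD homodimer complementation read by laser scanning cytometry; scored as signal increase over DMSO baseline for both agonists and antagonists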
Sequence of Estrogen receptor beta (Homo sapiens) (Q92731 whole entry, looked up, the tested form may be a part): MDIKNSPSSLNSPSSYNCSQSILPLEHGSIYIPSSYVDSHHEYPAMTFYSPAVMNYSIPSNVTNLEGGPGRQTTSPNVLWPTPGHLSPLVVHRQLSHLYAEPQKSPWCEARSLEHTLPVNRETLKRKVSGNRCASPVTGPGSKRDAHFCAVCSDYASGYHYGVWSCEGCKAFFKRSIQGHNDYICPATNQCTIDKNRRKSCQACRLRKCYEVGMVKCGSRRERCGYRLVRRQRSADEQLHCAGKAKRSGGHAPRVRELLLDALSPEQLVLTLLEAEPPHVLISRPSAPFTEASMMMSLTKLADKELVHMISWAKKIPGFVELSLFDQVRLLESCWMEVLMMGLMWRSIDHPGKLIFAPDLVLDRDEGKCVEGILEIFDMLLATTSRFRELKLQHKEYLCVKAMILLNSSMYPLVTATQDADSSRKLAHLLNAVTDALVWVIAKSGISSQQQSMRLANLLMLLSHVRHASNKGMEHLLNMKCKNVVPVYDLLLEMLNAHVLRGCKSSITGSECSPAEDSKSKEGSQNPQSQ
Procedure, shortened: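 HEK293T cells stably expressing human ER-beta LBD (aa 310-547) PCA homodimer pair, dosed 24 h; formaldehyde-fixed, Draq5-stained. Readout: increase in nuclear (agonist) or nuclear plus cytoplasmic (antagonist) fluorescence intensity versus DMSO, gain-of-signal fitting.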

[2] = molecular target: Estrogen receptor (Homo sapiens) (UniProt P03372); experiment: OT_ERa_GFPERaERE_0120: Odyssey Thera (OT) 2-hour HeLa Transcription Induction Assay for Estrogen Receptor (AID 2283382)
Sequence of Estrogen receptor (Homo sapiens) (P03372 whole entry, looked up): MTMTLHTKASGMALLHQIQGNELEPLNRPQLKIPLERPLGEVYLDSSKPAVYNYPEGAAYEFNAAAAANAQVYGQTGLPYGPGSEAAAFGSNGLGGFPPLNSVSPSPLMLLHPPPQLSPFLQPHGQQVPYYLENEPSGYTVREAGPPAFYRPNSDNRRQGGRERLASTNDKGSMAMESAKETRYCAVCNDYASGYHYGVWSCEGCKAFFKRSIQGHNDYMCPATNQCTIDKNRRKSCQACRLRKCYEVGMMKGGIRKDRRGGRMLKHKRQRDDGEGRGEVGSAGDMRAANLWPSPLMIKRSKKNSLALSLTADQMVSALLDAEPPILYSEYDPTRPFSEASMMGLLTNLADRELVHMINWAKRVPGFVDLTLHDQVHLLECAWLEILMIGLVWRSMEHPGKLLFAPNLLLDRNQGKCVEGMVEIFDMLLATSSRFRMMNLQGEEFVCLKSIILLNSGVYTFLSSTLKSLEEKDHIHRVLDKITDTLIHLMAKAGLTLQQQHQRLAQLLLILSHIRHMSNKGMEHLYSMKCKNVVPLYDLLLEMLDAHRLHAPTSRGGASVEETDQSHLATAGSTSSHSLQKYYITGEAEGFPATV
Procedure, shortened: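 Measures ESR1 pathway reporter gain-of-signal in HeLa cells after a 2-hour treatment, detected as fluorescent protein induction by microscopy, DMSO as baseline.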

[3] = molecular target: Bile acid receptor (Homo sapiens) (UniProt Q96RI1); experiment: OT_FXR_FXRSRC1_0480: Odyssey Thera (OT) 8-hour HEK293T Protein-Complementation Assay for Farnesoid X receptor/SRC-1 Co-activator (AID 2283383)
Sequence of Bile acid receptor (Homo sapiens) (Q96RI1 whole entry, looked up, the tested form may be a part): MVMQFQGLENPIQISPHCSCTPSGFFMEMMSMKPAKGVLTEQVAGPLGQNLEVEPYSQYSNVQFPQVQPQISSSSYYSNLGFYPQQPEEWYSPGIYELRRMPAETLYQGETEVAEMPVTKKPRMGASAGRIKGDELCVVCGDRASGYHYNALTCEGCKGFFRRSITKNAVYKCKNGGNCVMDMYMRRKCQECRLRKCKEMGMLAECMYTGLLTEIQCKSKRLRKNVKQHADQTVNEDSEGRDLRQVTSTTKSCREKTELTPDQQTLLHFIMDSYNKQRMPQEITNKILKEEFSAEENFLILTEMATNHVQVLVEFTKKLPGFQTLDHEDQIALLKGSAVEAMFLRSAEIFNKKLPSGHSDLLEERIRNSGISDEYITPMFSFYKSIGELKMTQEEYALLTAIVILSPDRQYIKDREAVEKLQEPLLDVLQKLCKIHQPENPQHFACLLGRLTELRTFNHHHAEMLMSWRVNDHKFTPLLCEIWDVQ
Procedure, shortened: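 Co-activator recruitment to FXR was measured in living HEK293T cells, where interaction of the two fused partners restored an active fluorescent reporter. Signal gain after 8 h treatment was referenced to DMSO.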

[4] = molecular target: Bile acid receptor (Homo sapiens) (UniProt Q96RI1); experiment: OT_FXR_FXRSRC1_1440: Odyssey Thera (OT) 24-hour HEK293T Protein-Complementation Assay for Farnesoid X receptor/SRC-1 Co-activator (AID 2283384)
Procedure, shortened: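 Cell-based binding reporter: interaction of FXR with SRC-1 brings reporter fragments together, giving a fluorescence signal read 24 h after dosing of HEK293T cells.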

[5] = molecular target: Retinoic acid receptor RXR-alpha (Homo sapiens) (UniProt P19793); experiment: OT_NURR1_NURR1RXRa_0480: Odyssey Thera (OT) 8-hour HEK293T Protein Complementation Assay for Nurr1/retinoid X receptor (RXR) (AID 2283385)
Sequence of Retinoic acid receptor RXR-alpha (Homo sapiens) (P19793 whole entry, looked up, the tested form may be a part): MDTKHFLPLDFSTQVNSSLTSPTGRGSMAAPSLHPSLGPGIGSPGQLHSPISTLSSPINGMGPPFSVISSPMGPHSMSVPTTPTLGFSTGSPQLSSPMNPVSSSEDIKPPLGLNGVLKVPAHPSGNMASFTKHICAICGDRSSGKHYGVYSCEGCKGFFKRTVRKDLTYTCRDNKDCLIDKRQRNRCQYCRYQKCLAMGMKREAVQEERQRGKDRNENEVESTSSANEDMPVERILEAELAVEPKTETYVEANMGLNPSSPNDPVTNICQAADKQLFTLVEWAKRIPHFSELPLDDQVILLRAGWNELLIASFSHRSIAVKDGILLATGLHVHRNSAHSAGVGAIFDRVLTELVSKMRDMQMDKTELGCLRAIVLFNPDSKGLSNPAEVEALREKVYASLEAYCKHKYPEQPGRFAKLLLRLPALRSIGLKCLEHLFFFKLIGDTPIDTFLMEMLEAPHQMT
Procedure, shortened: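 Compounds are applied to HEK293T cells carrying Nurr1 and RXRα linked to reporter fragments. After 8 h, fluorescence intensity reports heterodimer formation, with DMSO as baseline.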

[6] = molecular target: Retinoic acid receptor RXR-alpha (Homo sapiens) (UniProt P19793); experiment: OT_NURR1_NURR1RXRa_1440: Odyssey Thera (OT) 24-hour HEK293T Protein Complementation Assay for Nurr1/retinoid X receptor (RXR) (AID 2283386)
Procedure, shortened: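 Measured as fluorescence from a reconstituted split reporter, this 24 h HEK293T complementation assay scores compound-induced gain of Nurr1/RXRα association relative to DMSO.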

[7] = molecular target: Peroxisome proliferator-activated receptor gamma (Homo sapiens) (UniProt P37231); experiment: OT_PPARg_PPARgSRC1_0480: Odyssey Thera (OT) 8-hour Protein-Complementation Assay for Peroxisome Proliferator-activated Receptor Gamma / SRC-1 Co-activator (AID 2283387);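 further: nuclear to cytoplasmic split Venus YFP fluorescence ratio reporting PPARg SRC-1 interaction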
Sequence of Peroxisome proliferator-activated receptor gamma (Homo sapiens) (P37231 whole entry, looked up, the tested form may be a part): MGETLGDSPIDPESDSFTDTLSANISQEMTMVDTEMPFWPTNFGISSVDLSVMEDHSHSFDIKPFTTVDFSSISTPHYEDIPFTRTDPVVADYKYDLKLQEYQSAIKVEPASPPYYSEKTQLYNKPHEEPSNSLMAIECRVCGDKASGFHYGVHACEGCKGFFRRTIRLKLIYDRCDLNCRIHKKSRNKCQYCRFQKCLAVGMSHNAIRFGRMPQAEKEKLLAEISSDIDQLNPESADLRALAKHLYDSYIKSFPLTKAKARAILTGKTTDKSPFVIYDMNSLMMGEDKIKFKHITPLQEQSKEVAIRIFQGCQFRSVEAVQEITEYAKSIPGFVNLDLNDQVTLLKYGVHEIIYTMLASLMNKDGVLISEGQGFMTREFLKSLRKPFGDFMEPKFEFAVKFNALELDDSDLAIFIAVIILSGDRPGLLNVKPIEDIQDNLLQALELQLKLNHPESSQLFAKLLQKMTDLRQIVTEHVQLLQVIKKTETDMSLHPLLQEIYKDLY
Procedure, shortened: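 Protein-fragment complementation of split Venus YFP reports PPARg/SRC-1 interaction in HEK293T (transfected 48 h before treatment), exposed 8 h. Readout: N/C fluorescence ratio at 488 nm from imaging, Draq5 for segmentation, positive fit relative to DMSO.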

[8] = molecular target: Peroxisome proliferator-activated receptor gamma (Homo sapiens) (UniProt P37231); experiment: OT_PPARg_PPARgSRC1_1440: Odyssey Thera (OT) 24-hour Protein-Complementation Assay for Peroxisome Proliferator-activated Receptor Gamma/ SRC-1 Co-activator (AID 2283388);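 further: nuclear to cytoplasmic ratio of reconstituted Venus YFP fluorescence in fixed imaged cells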
Procedure, shortened: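 Readout is the 488 nm N/C fluorescence ratio from fixed, Draq5-stained HEK293T cells after 24 h compound exposure. Cells carried transiently transfected PPARg and SRC-1 fused to Venus fragments, transfected 48 h before treatment.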

[9] = molecular target: Estrogen receptor (Homo sapiens) (UniProt P03372); experiment: OT_ERa_GFPERaERE_0480: Odyssey Thera (OT) 8-hour HeLa Transcription Induction Assay for Estrogen Receptor (AID 2283381; active means hit-call score of the fitted dose curve at least 0.9, where 1 is the maximum; inactive means score below 0.9)
Procedure, shortened: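 Cells (HeLa) receive compound; after 8 h, reporter fluorescence is imaged and quantified by high-content analysis. Gain-of-signal relative to DMSO gives the endpoint.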

[10] = molecular target: Agonist Androgen Response Element (ARE), AR (gene 367) (UniProt P10275); experiment: OT_AR_ARELUC_AG_1440: Odyssey Thera (OT) 24-hour CHO-K1 Luciferase Assay for Agonist Androgen Response Element (ARE) (AID 2283379)
Sequence of Agonist Androgen Response Element (ARE), AR (gene 367) (P10275 whole entry, looked up): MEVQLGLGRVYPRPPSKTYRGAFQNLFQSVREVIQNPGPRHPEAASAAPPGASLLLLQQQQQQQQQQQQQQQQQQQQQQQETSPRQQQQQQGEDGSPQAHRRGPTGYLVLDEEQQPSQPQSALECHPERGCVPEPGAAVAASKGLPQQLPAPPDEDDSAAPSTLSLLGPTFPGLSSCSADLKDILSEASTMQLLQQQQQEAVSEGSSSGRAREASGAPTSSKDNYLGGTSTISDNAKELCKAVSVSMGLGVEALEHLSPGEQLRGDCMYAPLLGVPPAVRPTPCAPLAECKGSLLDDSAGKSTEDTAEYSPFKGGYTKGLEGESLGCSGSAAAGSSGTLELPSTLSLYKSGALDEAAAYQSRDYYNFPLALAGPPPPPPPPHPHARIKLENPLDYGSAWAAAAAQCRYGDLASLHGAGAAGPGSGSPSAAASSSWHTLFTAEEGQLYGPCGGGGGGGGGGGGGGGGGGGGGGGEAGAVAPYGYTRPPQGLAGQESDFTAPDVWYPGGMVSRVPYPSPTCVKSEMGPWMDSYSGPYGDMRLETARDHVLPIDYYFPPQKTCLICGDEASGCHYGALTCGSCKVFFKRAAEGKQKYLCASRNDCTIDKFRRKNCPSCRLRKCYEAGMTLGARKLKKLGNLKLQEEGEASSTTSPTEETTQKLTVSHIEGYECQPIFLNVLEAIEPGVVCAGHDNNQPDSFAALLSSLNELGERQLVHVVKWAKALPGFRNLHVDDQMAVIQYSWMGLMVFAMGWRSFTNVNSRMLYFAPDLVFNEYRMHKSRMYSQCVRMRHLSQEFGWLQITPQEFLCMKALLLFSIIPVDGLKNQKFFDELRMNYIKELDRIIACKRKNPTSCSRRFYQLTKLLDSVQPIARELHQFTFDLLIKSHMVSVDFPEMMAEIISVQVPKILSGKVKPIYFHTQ
Procedure, shortened: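 Seed CHO-K1 cells; dose compounds for 24 h; add D-luciferin plus ATP in PBS; read luminescence. Signal increase relative to vehicle defines agonist activity, with at least 3 replicate wells per sample.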

Measured: AC50

COc1ccc([N+](=O)[O-])cc1N
not listed: [9] | [10]
inactive: all other assays above

C#C[C@]1(O)CC[C@H]2[C@@H]3CCC4=CC(=O)CC[C@@H]4[C@H]3CC[C@@]21C
inactive: [1] | [5] | [6] | [7] | [8]
active: [1] 29.3 µM and 30.3 µM and 22.2 µM

OC1CCC(C2CCCCC2)CC1 (configuration not stated)
active: [1] 57.8 µM and 49.5 µM and 59.4 µM | [3] 55.7 µM and 35.6 µM and 50 µM
inactive: [1] | [9] | [2] | [3] | [4] | [5] | [6] | [7] | [8]

CC(C)(C)CC(C)(C)c1ccc(O)c(-n2nc3ccccc3n2)c1
inactive: [1] | [2] | [7] | [8]
active: [3] 35.7 µM | [4] 34.5 µM | [5] 75.6 µM and 79 µM | [6] 30 µM and 84.7 µM

CN(C)C=O
not listed: [9] | [10]
inactive: all other assays above

CCCCCCCCCCCCc1ccccc1S(=O)(=O)O
active: [2] 94.4 µM | [3] 92.9 µM | [5] 76 µM and 80.5 µM
not listed: [9]
inactive: all other assays above

Nc1cccc2c(N)cccc12
inactive: all assays above

C[C@@H]1C[C@H]2[C@@H]3CCC4=CC(=O)C=C[C@]4(C)[C@@]3(F)[C@@H](O)C[C@]2(C)[C@@]1(O)C(=O)COP(=O)(O)O
not listed: [3] | [4] | [10]
inactive: all other assays above

OCCC(F)(F)C(F)(F)C(F)(F)C(F)(F)C(F)(F)C(F)(F)C(F)(F)C(F)(F)F
active: [10] 21.8 µM | [2] 3.54 µM
inactive: [1] | [9] | [5] | [6]

c1ccc2c(c1)ccc1ccccc12
not listed: [1]
inactive: all other assays above

O=C1OC2(c3ccccc31)c1cc(Br)c(O)c(Br)c1Oc1c2cc(Br)c(O)c1Br
active: [7] 74 µM | [8] 73.1 µM
not listed: [10]
inactive: all other assays above

Cc1cc(CCN2CCN(c3nsc4ccccc34)CC2)cc2c1NC(=O)CC2(C)C
inactive: [10] | [1] | [4] | [7] | [8]
active: [9] 16.1 µM | [2] 15.3 µM

CCc1nn(C2CCCCC2)c2cc(C3(C#N)CCC(C(=O)O)CC3)ccc12 (configuration not stated)
inactive: [1] | [9] | [2] | [5] | [7] | [8]
active: [3] 23.6 µM | [4] 41.3 µM | [5] 76.9 µM | [6] 79.7 µM and 73.6 µM

NC(=O)N(O)[C@@H]1C=C[C@H](Oc2cccc(Oc3ccc(F)cc3)c2)C1
inactive: [9] | [2] | [3] | [5] | [6] | [7] | [8]
active: [1] 66.9 µM | [4] 12.8 µM | [5] 92.2 µM

c1ccc2c(c1)Cc1ccccc1-2
not listed: [4] | [9] | [10]
inactive: all other assays above

CCCCCCCC(=O)O
inactive: [2] | [5] | [6] | [7] | [8]
active: [1] 21.3 µM

CC#C[C@]1(O)CC[C@H]2[C@@H]3CCC4=CC(=O)CCC4=C3[C@@H](c3ccc(N(C)C)cc3)C[C@@]21C
inactive: [3] | [4] | [5] | [6] | [7] | [8]
active: [3] 4.33 µM | [4] 5.36 µM | [5] 0.437 µM | [6] 416 nM

CC(=O)NC1(c2cccc(F)c2)CCN(CC[C@@]2(c3ccc(Cl)c(Cl)c3)CN(c3ccccc3)C(=O)CO2)CC1
active: [2] 62.3 µM | [3] 9.52 µM | [4] 9.83 µM
inactive: [6] | [7] | [8]

CN1CCC[C@H]1c1cccnc1
inactive: [1] | [2] | [6] | [7] | [8]

CCOC(=O)CC(O)(CC(=O)OCC)C(=O)OCC
inactive: [1] | [2] | [6] | [7] | [8]
